High-throughput results: PubChem BioAssay, National Center for Advancing Translational Sciences (NCATS)
SNCA expr inhib: Primary qHTS assay for inhibitors of alpha-synuclein gene (SNCA) expression; Potency, µM (doses to about 57.2 µM), for the others: at the top dose activity change, negative = inhibition, hits mostly inhibitors; 0.17% of 140,000 active; HEK-293 SNCA-luciferase knock-in, luminescence, 24 h; AID 1671194, 2021;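 also: potency is read from the fitted curve at half-maximal effect; plate controls were DMSO cells for no effect and cell-free wells for full effect; nearly all actives have a fitted effect of over 45% in size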
KDM5B inhibitor: Primary screen for KDM5B Histone Demethylases FDH-coupled qHTS; AID 1347165, 2019; Potency, µM (top dose mostly 57.7 µM), hits mostly inhibitors; KDM5B demethylase, FDH-coupled NADH fluorescence (FDH is formaldehyde dehydrogenase); Lysine-specific demethylase 5B (Homo sapiens), Q9UGL1; 2.6% of 220,000 active; also: potency is read from the fitted curve at half-maximal effect; 0% is about no effect; nearly all actives have a fitted effect of over 70% in size
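qHTS format, multiple compound concentrations. Buffer 50 mM HEPES pH 7.5/0.01% Tween-20; 200 nM KDM5BΔAP final; 10 min compound preincubation; substrate-mix levels 12.5 µM peptide, 25 µM α-KG, 0.25 mM NAD⁺; 30 min RT; ΔRFU.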
SNCA viab count: GF-AFC viability counterscreen for inhibitors of alpha-synuclein gene (SNCA) expression | HEK-293-SNCA-luc viability, GF-AFC fluorescence, 24 h | Potency, µM (series often up to 57.1 µM), inactives show at the highest dose activity change, negative = cytotoxicity, most hits filed as cytotoxic | 0.12% of 150,000 active | AID 1671193, 2021;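 also: potency is read from the fitted curve at half-maximal effect; 0% = DMSO-treated cells and -100% = medium-only wells without cells; nearly all actives have a fitted effect of over 30% in size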
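Cytotoxicity counterscreen: after 24 h compound treatment of genome-edited SNCA-luciferase HEK-293 cells, live-cell protease substrate GF-AFC read by fluorescence after 30 min; activity scaled between DMSO (0%) and medium-only (-100%), curves Hill-fitted.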
IP6K1 inh: Primary qHTS assay for small molecule inhibitors of Inositol hexaphosphate kinase 1 (IP6K1); Inositol hexakisphosphate kinase 1 (Homo sapiens), Q92551; IP6K1 kinase, ADP-Glo luminescence, 2 h; active compounds read low; activity change, % (series mostly up to about 58 µM); 0.81% of 140,000 active; AID 1645851, 2021; in the data active = activity change below about -25%; also: % is scaled to controls: 0 for no effect and ±100 for the full control effect
Target sequence (Q92551 whole entry, looked up): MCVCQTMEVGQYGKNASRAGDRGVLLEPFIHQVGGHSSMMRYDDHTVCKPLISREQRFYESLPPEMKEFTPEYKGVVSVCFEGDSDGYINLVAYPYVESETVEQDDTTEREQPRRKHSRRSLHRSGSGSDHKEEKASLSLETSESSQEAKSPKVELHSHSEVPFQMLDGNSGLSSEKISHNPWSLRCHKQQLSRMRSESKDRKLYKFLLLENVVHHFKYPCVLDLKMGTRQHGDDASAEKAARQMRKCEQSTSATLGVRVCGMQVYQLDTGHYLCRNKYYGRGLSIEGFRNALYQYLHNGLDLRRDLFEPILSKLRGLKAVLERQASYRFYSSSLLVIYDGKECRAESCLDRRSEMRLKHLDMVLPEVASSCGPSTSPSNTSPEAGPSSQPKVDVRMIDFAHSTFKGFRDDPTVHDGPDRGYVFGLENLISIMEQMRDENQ
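ADP-Glo luminescence measures ADP made by human IP6K1 during a 2 h RT reaction with ATP/IP6 (mix at 1.3 mM/130 uM); top library doses 57.5 and 19.1 uM final.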
IP6K1 conf: Confirmatory qHTS assay for small molecule inhibitors of Inositol hexaphosphate kinase 1 (IP6K1). recombinant IP6K1 kinase, ADP-Glo luminescence, 2 h. Potency, µM (titrated, usually from 49 µM), for the others: at the highest dose activity change, negative = inhibition, usual class: inhibitors. shares compounds with IP6K1 inh. 13% of 1,200 active. AID 1645852, 2021; also: potency is read from the fitted curve at half-maximal effect; % is scaled to controls: 0 for no effect and ±100 for the full control effect; nearly all actives have a fitted effect of over 65% in size
An asterisk follows results filed as active; i = inactive; ? = inconclusive; . = no result given; [ ] = remark or other dose. Shown are actives, neighbours in structure and some others; about 2.8% of the full set was active somewhere. Unless noted, calls follow the shape of the dose curve; as a rule, active = well fitted curve in the direction sought with a large enough effect; inconclusive = small, poorly fitted or top-dose-only effect, or another doubt; inactive = no such curve, though single readings can be large; an effect the other way counts as inactive or inconclusive.

SMILES	SNCA expr inhib	KDM5B inhibitor	SNCA viab count	IP6K1 inh	IP6K1 conf
O=C(O)COCC(=O)N[C@H]1CCN2C(=O)c3cc(-c4ccc(Cl)cc4)ccc3NC(=O)[C@H]12	0%	?	1%	-3	.
COc1ccc(S(=O)(=O)N2CCC3(CC2)CC(N2CCOCC2)CCO3)cc1 (centres undefined)	-25%	i	-8%	-26*	-16%
O=C(NC1CCCN(c2ccc3nnc(-c4ccccc4)n3n2)C1)C1CCCC1 (centres undefined)	.	.	.	4	.
CCc1ccc2oc(=O)cc(-c3cc4cccc(OC)c4o3)c2c1	.	i	.	.	.
O=C(c1cc(-c2cccc(C(F)(F)F)c2)c2nncn2n1)N1CCC(c2ccccc2)CC1	4%	.	6%	20	.
C1=C(c2nc(-c3cccc4[nH]ncc34)cc3c2ccn3Cc2cccnc2)CCOC1	-2%[87.6 µM]	i	?	-14	.
N[C@@H](Cc1cc(I)c(O)c(I)c1)C(=O)O	6%[25.6 µM]	.	-13%[23.9 µM]	-62*	-20%
COc1ccc(NC(=O)Cc2csc(COc3cccc(C)c3)n2)cc1OC	3%	?	-2%	-27*	34%
CC(=C/c1ccccc1)/C=N/Nc1ccc([N+](=O)[O-])cc1	.	i	.	.	.
CCC(C(=O)NCc1nnc2cc(-c3nc(C4CC4)no3)ccn12)c1ccccc1 (centres undefined)	0%	i	-12%	11	.
CCCc1noc(-c2ccn3c(CNC(=O)c4ccc(OC)cc4)nnc3c2)n1	28%	?	6%	11	.
COc1ccc(CN2C[C@H]3CN(Cc4cnn(C)c4)CCN3C2=O)cc1	-6%[87.6 µM]	?	9%[87.6 µM]	-30*	?
Cc1cccc2c(=O)c(-c3ccccc3)c(NC(=O)c3cccs3)oc12	.	i	.	.	.
CC(=O)N1CCc2c(sc3c2c(=O)n(-c2cccc(Cl)c2C)c(=O)n3Cc2ccccc2C)C1	-7%	i	?	18	.
CCOC(=O)C1CCCN(C(=O)c2ccc3c(c2)sc2nc(-c4cccc(OC)c4)cn23)C1 (centres undefined)	42%	?	1%	-31*	3%
CN(C)C[C@@H]1CN(c2ncccn2)C[C@H]1NS(=O)(=O)c1cccs1	19%	?	12%	31	.
CCn1c2c(c(=O)n3ncc(C(=O)Nc4ccc(C(=O)OC)cc4)c13)CN(Cc1ccc(OC)cc1)CC2	-4%	?	4%	-35*	-6%
CCC(=O)N1CCc2cc(Br)cc(S(=O)(=O)CCC(=O)N3CCN(c4ccccc4OC)CC3)c21	3%	i	1%	-27*	-6%
O=S(=O)(c1cccc(Cl)c1)n1c(/C=C/c2ccccc2Cl)nc2ccccc21	?	?	-23%	-39*	?
Brc1ccc2nc(SCCOc3ccccc3)[nH]c2c1	78%	i	9%	-32*	?
Cc1ccc(C(=O)N2CCC3(CC2)CC(N(Cc2ccc(F)cc2)C2CC2)CCO3)cn1 (centres undefined)	2%	i	-3%	-26*	4%
O=C(Cc1cccc(Cl)c1)N1CCN(c2nccc(Nc3ccccc3Cl)n2)CC1	-3%	.	-21%	-1	.
CC(C)C(=O)Nc1cccc(C(=O)Nc2nnc(C(F)(F)F)s2)c1	71%	i[11.5 µM]	0%	-29*	-11%
CC1CCCCN1CC(=O)NC(=O)NCc1cccs1 (centres undefined)	.	i	.	.	.
Cc1ccccc1-c1cc(C(=O)NCc2cnn(C)c2)c2c(c1)N(C)CCO2	?	32µM*	-14%[87.6 µM]	-25*	?
SMILES	SNCA expr inhib	KDM5B inhibitor	SNCA viab count	IP6K1 inh	IP6K1 conf
Cc1cn2nc(C(=O)NCc3ccccc3C(F)(F)F)cc2c(N2CCSCC2)n1	-7%	?	-9%	6	.
COc1ccc(CNC(=O)N2CCN(S(=O)(=O)c3cc(F)ccc3F)CC2)cn1	.	i	.	.	.
O=C(Nc1ccc(Cl)cc1)N1CCC(CN2CCCC2)CC1	-17%	?	-3%	25	.
COc1ccccc1CCNC(=O)c1csc2ccccc12	.	i	.	.	.
O=C(Cn1ccn2nc(-c3ccc(F)cc3)c(CO)c2c1=O)NCc1ccc(F)cc1F	-2%	i	6%	3	.
CCN(CC)c1ccc(C(=C2C=CC(=[N+](CC)CC)C=C2)c2cc(S(=O)(=O)O)ccc2S(=O)(=O)[O-])cc1	-8%[25.6 µM]	.	-26%[23.9 µM]	-51*	?
COc1cc(NC(=O)Cn2c(=O)nc(-c3ccccc3F)c3cc(Cl)ccc32)cc(OC)c1	?	i	?	-28*	?
O=C(N[C@@H]1CN(c2ncccn2)C[C@H]1CO)c1ccc(F)cc1	-8%	?	4%	3	.
COc1ccc(NC(=O)c2c(NCc3ccc(N(C)C)cc3)sc3c2CCC3)cc1	29%	?	-22%	-27*	-11%
COc1cccc(-c2nc3cc(SC)ccc3cc2CN(C)Cc2ccno2)c1	8%	28µM*	-4%	-33*	-11%
CS(=O)(=O)NC1CCN(C(=O)c2cc(Br)ccc2F)CC1	.	i	.	.	.
Cc1c(C)n(Cc2ccc(-c3ccccc3C(=O)O)cc2)c2ccc(C(=O)N[C@@H](C)c3ccc([N+](=O)[O-])cc3)cc12	-12%	.	21%	-27*	?
CCN(c1ccccc1)c1nnc(NC(=O)Nc2cccc(Cl)c2C)s1	-12%	i	3%	-102*	-22%
Fc1ccc(Nc2nc(NC3CCCC3)nc3c2cnn3-c2ccccc2)cc1	.	i	.	.	.
CCOCCCNC(=O)CNC(=O)c1cccc(-c2cc(F)ccc2OC)c1	.	.	.	-14	.
CCN1CC(c2ccccc2)CC2(CCN(C(=O)COC)CC2)C1 (centres undefined)	5%	i	-8%	-27*	-12%
CNCC(=O)N1CCCC(N2CCN(Cc3ccc4c(c3)OCO4)CC2)C1 (centres undefined)	2%	?	3%	-37*	-8%
O=C(Nc1ccc(F)c(Cl)c1)c1cccc2ccccc12	.	i	.	.	.
Nc1ccc(O)c([N+](=O)[O-])c1	153%	.	13%	-28*	32µM*
CCOC(=O)C(CCC#N)(NC(C)=O)C(=O)OCC	.	i	.	.	.
O=S(=O)(c1ccc(-c2cnc(C3CC3)o2)cc1)N1CCN(c2cccc(Cl)c2)CC1	-5%	i	11%	-6	.
Nc1nc(N)c(S(=O)(=O)c2ccccc2)c(Nc2ccc(Br)cc2)n1	-2%	i	1%	-36*	?
COc1cncc(-c2cc(C(=O)NCc3cccnc3)c3c(c2)N(C)CCO3)c1	?	i	-12%[87.6 µM]	-28*	?
CC(=O)N1CCCN(c2ccc3nnc(-c4ccccc4)n3n2)CC1	.	.	.	6	.
CN(CC(=O)NC1CCCCNC1=O)Cc1ccc(Br)cc1 (centres undefined)	.	i	.	.	.
COc1cccc(-c2cc3c(ccn3C(C)C)c(C(=O)NCc3c(C)cc(C)[nH]c3=O)n2)c1	-14%	i	-29%	0	.
CCc1nc(C)sc1C(=O)N1CCCC(c2[nH]ncc2-c2ccccc2)C1 (centres undefined)	-9%	i	-15%	-30*	-19%
